Laboratory results as given in PubChem BioAssay (EPA / NIEHS).
Several values for one entry are separate records, joined by “and”; a condition that tells them apart may be missing. Equal entries are not always repeated. More than one record can exist for a structure, and the calls need not agree. Activity calls are given as the source filed them. How the source made its calls: active means hit-call score of the fitted dose curve at least 0.9, where 1 is the maximum; inactive means score below 0.9.

Legend:
[1] = read-out: Transforming growth factor beta 1 (TGFb1), TGFB1 (gene 7040); test: BSK_KF3CT_TGFb1: BioMAP Diversity Plus: KF3CT Assay for Transforming growth factor beta 1 (TGFb1) Biomarker Activity (AID 2283072); details: primary human keratinocytes with fibroblasts; actives raise or lower the signal
Method in brief: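 Human keratinocyte/foreskin fibroblast co-culture; TGF-b1 measured by ELISA 24 h after dosing, fitted bidirectionally versus DMSO. Cytotoxicity checked in parallel cultures by total protein (SRB staining, 560 nm).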

[2] = read-out: C-C motif chemokine 2 (Homo sapiens) (UniProt P13500); test: BSK_KF3CT_MCP1: BioMAP Diversity Plus: KF3CT Assay for Monocyte Chemoattractant Protein 1 (MCP1/CCL2) Biomarker Activity (AID 2283073); details: primary human keratinocytes with fibroblasts; actives raise or lower the signal
Method in brief: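 Human keratinocyte plus foreskin fibroblast primary co-culture exposed to chemical for 24 h. MCP-1 levels measured by ELISA. Bidirectional curve fitting relative to DMSO negative control as baseline.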

[3] = read-out: Matrix Metallopeptidase 9 (MMP9), MMP9 (gene 4318); test: BSK_KF3CT_MMP9: BioMAP Diversity Plus: KF3CT Assay for Matrix Metallopeptidase 9 (MMP9) Biomarker Activity (AID 2283074); details: primary human keratinocytes with fibroblasts; actives raise or lower the signal;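 on AC50: MMP9 protein level quantified by ELISA in the co-culture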
Method in brief: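 Human keratinocyte and foreskin fibroblast co-culture exposed to chemicals for 24 h; MMP9 biomarker measured by ELISA, bidirectional fitting relative to DMSO; cytotoxicity tracked by SRB total protein staining in parallel cultures.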

[4] = read-out: urokinase plasminogen activator (uPA), PLAU (gene 5328); test: BSK_KF3CT_uPA: BioMAP Diversity Plus: KF3CT Assay for urokinase plasminogen activator (uPA) Biomarker Activity (AID 2283075); details: primary human keratinocytes with fibroblasts; actives raise or lower the signal
Method in brief: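 Primary human keratinocyte/foreskin fibroblast co-culture exposed to chemical; uPA measured by ELISA at 24 h. Bidirectional fit versus DMSO, with parallel SRB total-protein staining for cytotoxicity.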

[5] = read-out: CD40, CD40 (gene 958); test: BSK_LPS_CD40: BioMAP Diversity Plus: LPS Assay for CD40 Biomarker Activity (AID 2283076); details: primary human HUVEC with PBMC; actives raise or lower the signal
Method in brief: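 Primary human umbilical vein endothelial cells co-cultured with peripheral blood mononuclear cells, LPS-stimulated, were dosed with chemical and read 24 h later. CD40 levels were measured by ELISA and fitted bidirectionally against DMSO as negative control and baseline.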

[6] = read-out: E-selectin (Homo sapiens) (UniProt P16581); test: BSK_LPS_Eselectin: BioMAP Diversity Plus: LPS Assay for Eselectin Biomarker Activity (AID 2283077); details: primary human HUVEC with PBMC; actives raise or lower the signal
Method in brief: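 Human umbilical vein endothelial cells co-cultured with peripheral blood mononuclear cells under LPS stimulation; E-selectin measured by ELISA 24 h after chemical dosing. Activity fitted bidirectionally against DMSO as negative control and baseline.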

[7] = read-out: Interleukin-8 (IL8), CXCL8 (gene 3576); test: BSK_LPS_IL8: BioMAP Diversity Plus: LPS Assay for Interleukin-8 (IL8) Biomarker Activity (AID 2283078); details: primary human HUVEC with PBMC; actives raise or lower the signal
Method in brief: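 Human umbilical vein endothelial cells co-cultured with PBMC were stimulated with LPS; IL-8 levels were measured by ELISA 24 h after chemical dosing. Activity was fitted bidirectionally against DMSO as negative control and baseline.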

[8] = BSK_LPS_SRB: Viability Assessment in the BioMAP Diversity Plus: LPS Assay (AID 2283079); details: primary human HUVEC with PBMC;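 further: total protein by sulforhodamine B absorbance as a cytotoxicity measure; measured one day after compound addition; fitted in both directions against DMSO so loss or gain of signal counts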
Method in brief: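 Human umbilical vein endothelial cells co-cultured with PBMC (LPS system) were dosed for 24 h. Total protein was stained with 0.1% sulforhodamine B after 10% TCA fixation, read at 560 nm, and fitted bidirectionally against DMSO baseline.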

[9] = BSK_LPS_PGE2: BioMAP Diversity Plus: LPS Assay for Prostaglandin E2 (PGE2) Biomarker Activity (AID 2283082); details: primary human HUVEC with PBMC; actives raise or lower the signal;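 on AC50: secreted prostaglandin E2 measured by ELISA in LPS-stimulated co-culture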
Method in brief: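 HUVEC plus human PBMC co-culture stimulated with LPS; secreted PGE2 quantified by ELISA 24 h after chemical dosing. Activity fitted bidirectionally against DMSO baseline; parallel SRB staining (0.1% SRB after 10% TCA fixation, 560 nm) flags overt cytotoxicity.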

[10] = read-out: Tissue Factor, F3 (gene 2152); test: BSK_LPS_TissueFactor: BioMAP Diversity Plus: LPS Assay for Tissue Factor Biomarker Activity (AID 2283084); details: primary human HUVEC with PBMC; actives raise or lower the signal
Method in brief: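 Human umbilical vein endothelial cells co-cultured with peripheral blood mononuclear cells were dosed and stimulated with LPS. Cell-surface CD142 was quantified by ELISA at 24 h. Activity was fitted bidirectionally against DMSO baseline.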

[11] = read-out: Tumor necrosis factor (Homo sapiens) (UniProt P01375); test: BSK_LPS_TNFa: BioMAP Diversity Plus: LPS Assay for Tumour Necrosis Factor alpha (TNFa) Biomarker Activity (AID 2283085); details: primary human HUVEC with PBMC; actives raise or lower the signal
Method in brief: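 Human umbilical vein endothelial cells co-cultured with PBMC and stimulated with LPS. TNFa was measured by ELISA 24 h after chemical dosing, fitted bidirectionally relative to DMSO.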

[12] = read-out: Vascular cell adhesion molecule 1 (VCAM1), VCAM1 (gene 7412); test: BSK_LPS_VCAM1: BioMAP Diversity Plus: LPS Assay for Vascular cell adhesion molecule 1 (VCAM1) Biomarker Activity (AID 2283086); details: primary human HUVEC with PBMC; actives raise or lower the signal
Method in brief: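 Human umbilical vein endothelial cells co-cultured with PBMC and stimulated with LPS; VCAM-1 measured by ELISA 24 h after dosing. Bidirectional curve fitting against DMSO baseline; cytotoxicity tracked in parallel by SRB total-protein staining.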

[13] = read-out: CD38, CD38 (gene 952); test: BSK_SAg_CD38: BioMAP Diversity Plus: SAg Assay for CD38 Biomarker Activity (AID 2283087); details: primary human HUVEC with PBMC; actives raise or lower the signal
Method in brief: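 Human HUVEC plus PBMC co-culture stimulated with superantigen; CD38 measured by ELISA 24 h after chemical dosing. Fluorescence read-out, bidirectional fit against DMSO; cytotoxicity tracked in parallel by SRB and Alamar Blue.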

[14] = read-out: Monocyte Chemoattractant Protein-1 (MCP1), CCL2 (gene 6347); test: BSK_SAg_MCP1: BioMAP Diversity Plus: SAg Assay for Monocyte Chemoattractant Protein-1 (MCP1) Biomarker Activity (AID 2283090); details: primary human HUVEC with PBMC; actives raise or lower the signal
Method in brief: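 MCP-1 levels in the endothelial–PBMC SAg co-culture were quantified by ELISA at 24 h post-dosing; both increases and decreases versus DMSO scored. Cytotoxicity monitored by SRB total protein in parallel cultures.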

[15] = read-out: CD40, CD40 (gene 958); test: BSK_SAg_CD40: BioMAP Diversity Plus: SAg Assay for CD40 Biomarker Activity (AID 2283088); details: primary human HUVEC with PBMC; actives raise or lower the signal
Method in brief: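 Human umbilical vein endothelial cells co-cultured with PBMC; CD40 levels measured by ELISA with fluorescence read-out 24 h after chemical dosing. Gain or loss of signal fitted bidirectionally against DMSO baseline.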

[16] = read-out: E-selectin (Homo sapiens) (UniProt P16581); test: BSK_SAg_Eselectin: BioMAP Diversity Plus: SAg Assay for Eselectin Biomarker Activity (AID 2283091); details: primary human HUVEC with PBMC; actives raise or lower the signal
Method in brief: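 HUVEC co-cultured with PBMC, compound dosed then read at 24 h; E-selectin measured by ELISA. Activity fitted bidirectionally against DMSO as negative control and baseline.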

[17] = read-out: Macrophage colony-stimulating factor (MCSF), CSF1 (gene 1435); test: BSK_LPS_MCSF: BioMAP Diversity Plus: LPS Assay for Macrophage colony-stimulating factor (MCSF) Biomarker Activity (AID 2283083); details: primary human HUVEC with PBMC; actives raise or lower the signal
Method in brief: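 Human umbilical vein endothelial cells co-cultured with peripheral blood mononuclear cells were exposed to compound for 24 h. M-CSF levels were measured by ELISA, and bidirectional curve fitting used DMSO as the negative control and baseline.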

Measured: AC50

Chain of E-selectin (Homo sapiens) (P16581 whole entry, looked up): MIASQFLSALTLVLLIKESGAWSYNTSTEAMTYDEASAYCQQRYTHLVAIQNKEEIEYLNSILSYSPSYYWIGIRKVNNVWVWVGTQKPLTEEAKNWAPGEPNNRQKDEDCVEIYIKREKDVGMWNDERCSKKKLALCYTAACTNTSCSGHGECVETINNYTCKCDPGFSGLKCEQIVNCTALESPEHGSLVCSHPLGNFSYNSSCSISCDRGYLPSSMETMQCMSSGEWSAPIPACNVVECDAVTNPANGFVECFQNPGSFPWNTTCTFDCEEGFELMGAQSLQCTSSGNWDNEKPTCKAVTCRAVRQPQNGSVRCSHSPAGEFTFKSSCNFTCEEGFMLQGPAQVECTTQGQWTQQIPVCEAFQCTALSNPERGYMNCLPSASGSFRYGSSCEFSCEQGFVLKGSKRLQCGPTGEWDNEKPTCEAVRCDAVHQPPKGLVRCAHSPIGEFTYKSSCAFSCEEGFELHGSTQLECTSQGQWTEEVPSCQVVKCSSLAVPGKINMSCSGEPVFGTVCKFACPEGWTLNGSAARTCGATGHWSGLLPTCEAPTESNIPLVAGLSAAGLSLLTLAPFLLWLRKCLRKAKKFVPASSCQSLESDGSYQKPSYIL
Chain of Tumor necrosis factor (Homo sapiens) (P01375 whole entry, looked up): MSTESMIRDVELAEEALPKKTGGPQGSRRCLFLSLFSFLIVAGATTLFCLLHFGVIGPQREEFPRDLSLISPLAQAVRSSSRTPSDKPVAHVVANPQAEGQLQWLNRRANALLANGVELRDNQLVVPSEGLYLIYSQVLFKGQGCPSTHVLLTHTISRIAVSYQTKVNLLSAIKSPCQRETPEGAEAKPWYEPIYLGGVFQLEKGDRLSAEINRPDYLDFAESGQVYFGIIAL

CN(c1nccc(=O)[nH]1)C1CCN(c2nc3ccccc3n2Cc2ccc(F)cc2)CC1
inactive: [1] | [2] | [3] | [4] | [5] | [6] | [7] | [8] | [9] | [10] | [11] | [12] | [13] | [14]

CC(=O)Nc1ccc(C(=O)CCl)cc1
active: [2] 28.6 µM | [3] 20 µM | [4] 30 µM | [5] 5.35 µM | [6] 4.61 µM | [7] 3.91 µM | [9] 1.17 µM | [10] 5.39 µM | [11] 4.58 µM | [12] 4.35 µM | [13] 3.84 µM | [15] 4.69 µM | [14] 10.6 µM

CCOC(=O)C(C#N)=C(c1ccccc1)c1ccccc1
inactive: [2] | [3] | [4] | [5] | [6] | [7] | [10] | [11] | [12] | [13] | [14] | [16]
active: [9] 6.95 µM and 2.79 µM | [14] 20 µM | [16] 29.8 µM

O=C1OC[C@H](Cc2cccc(O)c2)[C@H]1Cc1cccc(O)c1
inactive: [1] | [2] | [3] | [4] | [5] | [6] | [7] | [9] | [10] | [11] | [12] | [13] | [14] | [16]

C1=CC2C3C=CC(C3)C2C1 (centres undefined)
inactive: [1] | [2] | [3] | [4] | [5] | [6] | [7] | [9] | [10] | [11] | [12] | [13] | [14]

CN(C)C(=O)Nc1ccc(Oc2ccc(Cl)cc2)cc1
inactive: [1] | [2] | [3] | [4] | [5] | [6] | [7] | [10] | [11] | [12] | [13] | [14]
active: [9] 5.86 µM

COc1ccc(OC)c(N=Nc2c(O)ccc3ccccc23)c1
active: [1] 3.97 µM | [3] 4.27 µM | [4] 7.69 µM | [5] 3.84 µM | [6] 20 µM | [10] 20 µM | [11] 20 µM | [12] 20 µM | [13] 20 µM
inactive: [2] | [7] | [9] | [14]

IC(I)I
inactive: [1] | [2] | [3] | [4] | [5] | [6] | [7] | [9] | [10] | [11] | [12] | [13] | [14]

C[C@@H]1CCN(C(=O)[C@H](CCCN=C(N)N)NS(=O)(=O)c2cccc3c2NC[C@H](C)C3)[C@@H](C(=O)O)C1
inactive: [1] | [2] | [3] | [4] | [5] | [6] | [7] | [9] | [10] | [11] | [12] | [13] | [14]

Cc1cc(CCC(=O)OCCOCCOCCOC(=O)CCc2cc(C)c(O)c(C(C)(C)C)c2)cc(C(C)(C)C)c1O
inactive: [1] | [2] | [3] | [4] | [5] | [6] | [7] | [9] | [10] | [11] | [12] | [13] | [14]

CCCCCCC(CO)CCCC (centres undefined)
active: [2] 32.9 µM and 36.2 µM | [3] 35.1 µM and 36.4 µM | [4] 30.5 µM and 36.6 µM
inactive: [5] | [6] | [7] | [9] | [10] | [11] | [12] | [13] | [14]

CC1(C)CCC[C@]2(C)[C@H]3CCO[C@]3(C)CC[C@@H]12
active: [2] 33.9 µM and 30.7 µM | [3] 36.7 µM and 35.6 µM | [4] 36.6 µM and 37.8 µM
inactive: [5] | [6] | [7] | [9] | [17] | [10] | [11] | [12] | [13] | [14]
